Inconclusive results are not listed. Calls of active or inactive are those of the source. The call rests on the fitted dose curve; in most records, active means well fitted inhibition curve with a large enough effect; inconclusive means small, poorly fitted or top-dose-only effect; inactive means flat fitted curve, though single readings scatter.
Columns and labels:
Assay in all cases: Cytotoxic Profiling of Annotated Libraries Using Quantitative High-Throughput Screening (AID 1296008); further: nearly all actives have a fitted effect of over 60% in size
Details in all cases: Five cell lines viability, CellTiter-Glo ATP luminescence, 48-72 h; max response: stronger effect = lower value
HEK293 = system: HEK293
How it was run: (§1)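 Cytotoxicity was measured as CellTiter-Glo ATP luminescence, read after 10 min at room temperature. Compound treatment of the cells lasted 48 or 72 hr at 37 degrees Celsius in a qHTS format.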

HaCat = system: HaCat
How it was run: as §1

KB-3-1 = system: KB-3-1
How it was run: as §1

NIH3T3 = system: NIH3T3
How it was run: as §1
On the % scale 0 is the no-effect control and ±100 the full control effect; potency means the concentration at half of the fitted maximal effect.

CC(C)(C)NCCCNC(=O)c1cccc(Br)c1
inactive: max response (HEK293) 0.813% | max response (HaCat) 4.1% | max response (KB-3-1) 6.67% | max response (NIH3T3) 3.37%

C=CC(C)(C)C12C=C(OC)C(=O)N3C(C(C)C)C(=O)NC31N(OC)c1ccccc12 (centres undefined)
inactive: max response (HEK293) -5.71% | max response (HaCat) -0.498% | outcome (KB-3-1) | max response (NIH3T3) -14.5%

CC[C@@H](O)C[C@@H]1C(C)=C[C@@H]2CCCC[C@@H]2[C@@]1(C)C(=O)O
inactive: max response (HEK293) -6.46% | max response (HaCat) -3.74% | outcome (KB-3-1) | max response (NIH3T3) -7.4%

CC[C@H](NC(=O)[C@H](CS(=O)(=O)CC1CC1)N[C@@H](c1ccc(F)cc1)C(F)(F)F)C(=O)C(=O)NC1CC1
inactive: max response (HEK293) -20.2% | max response (HaCat) -1.21% | max response (KB-3-1) 3.82% | max response (NIH3T3) -16%

O=C(c1cn(Cc2cncn2Cc2ccc(Br)cc2)cc1-c1cccc2ccccc12)N1CCOCC1
active: Potency (HEK293) 0.58 µM | Potency (HaCat) 5.8 µM | Potency (KB-3-1) 11.6 µM | Potency (NIH3T3) 7.31 µM

COc1ccc(-c2cnc3ccc(NCc4ccc(S(N)(=O)=O)cc4)nn23)cc1OC
inactive: max response (HEK293) -0.271% | outcome (HaCat) | max response (KB-3-1) -8.36% | max response (NIH3T3) -14%

CC1=CC(=O)CC(C)(C)[C@H]1/C=C/C(CO)O[C@@H]1O[C@H](CO)[C@@H](O)[C@H](O)[C@H]1O (some centres undefined)
inactive: max response (HEK293) -4.12% | outcome (HaCat) | outcome (KB-3-1) | max response (NIH3T3) -2.41%

COc1ccc(-c2nc(-c3ccc(-c4cccc(Cl)c4)o3)[nH]c2-c2ccc(OC)cc2)cc1
active: Potency (HEK293) 20.6 µM
inactive: max response (HaCat) -26.5% | max response (KB-3-1) -16.3% | max response (NIH3T3) -19.3%

CC(C)=CCC/C(C)=C/CO[C@@H]1O[C@H](CO)[C@@H](OC(=O)/C=C/c2ccc(O)cc2)[C@H](O[C@@H]2O[C@@H](C)[C@H](O)[C@@H](O)[C@H]2O)[C@H]1O
inactive: max response (HEK293) 1.83% | max response (HaCat) -28.8% | outcome (KB-3-1) | max response (NIH3T3) -7.03%

C[C@@]12C[C@]3(O)O[C@H](O1)[C@]1(COC(=O)c4ccccc4)[C@H]3C[C@@]12O[C@@H]1O[C@H](CO)[C@@H](O)[C@H](O)[C@H]1O
inactive: max response (HEK293) 0.308% | max response (HaCat) -7.15% | max response (KB-3-1) 8.38% | max response (NIH3T3) 3.01%

C=C[C@H]1CN2CC[C@H]1C[C@@H]2C(O)c1ccnc2ccc(OC)cc12 (some centres undefined)
inactive: max response (HEK293) -7.03% | max response (HaCat) 2.46% | max response (KB-3-1) 4.51% | max response (NIH3T3) 3.58%

COc1ccc(/C=C/C(=O)O[C@@H]2[C@@H](O)[C@H](C)O[C@@H](O[C@H]3[C@@H]4C=CO[C@@H](O[C@H]5O[C@@H](CO)[C@H](O)[C@@H](O)[C@@H]5O)[C@@H]4[C@@]4(CO)O[C@@H]34)[C@@H]2OC(C)=O)cc1
inactive: max response (HEK293) 0.0012% | max response (HaCat) 3.75% | max response (KB-3-1) 9.04% | max response (NIH3T3) 1.61%

CC1=C(C)C(=O)OC(C(C)C2CCC3C4CC=C5CC(OC6OC(COC7OC(CO)C(O)C(O)C7O)C(O)C(O)C6O)CC(O)C5(C)C4CCC23C)C1 (centres undefined)
inactive: max response (HEK293) -1.67% | max response (HaCat) -17.7% | max response (KB-3-1) 8.05% | max response (NIH3T3) 3.09%

OC[C@H]1O[C@@H](O[C@H]2[C@H](OCCc3ccccc3)O[C@H](CO)[C@@H](O)[C@@H]2O)[C@H](O)[C@@H](O)[C@@H]1O
inactive: max response (HEK293) -0.444% | max response (HaCat) -12% | max response (KB-3-1) 5.74% | max response (NIH3T3) -1.68%

O=C(Nc1ccn[nH]1)c1c(F)cccc1F
inactive: max response (HEK293) 4.81% | max response (HaCat) -3.04% | outcome (KB-3-1) | max response (NIH3T3) 3.6%

CC(Cc1cc2c(c(C(N)=O)c1)N(CCCO)CC2)NCCOc1ccccc1OCC(F)(F)F (centres undefined)
inactive: max response (HaCat) 2.13% | max response (KB-3-1) -19.6% | max response (NIH3T3) 2.09%
active: Potency (HEK293) 23.1 µM

CCc1ccc(Cc2ccc3c(c2)[C@]2(OC3)O[C@H](CO)[C@@H](O)[C@H](O)[C@H]2O)cc1
inactive: max response (HEK293) -3.78% | max response (HaCat) 3.62% | max response (KB-3-1) -4.58% | max response (NIH3T3) 1.11%

C[C@H]1CC[C@@]2(OC1)O[C@H]1CC3C4CC[C@H]5C[C@@H](O)[C@H](O)C[C@]5(C)C4=CC(=O)[C@]3(C)[C@H]1[C@@H]2C (some centres undefined)
inactive: max response (HEK293) -6.34% | max response (HaCat) -0.134% | max response (KB-3-1) 0.923% | max response (NIH3T3) -10.8%

CCn1c(=O)c(-c2ccn[nH]2)cc2c(C)nc(N)nc21
active: Potency (HEK293) 4.61 µM | Potency (HaCat) 2.59 µM | Potency (KB-3-1) 7.31 µM | Potency (NIH3T3) 1.84 µM

C[C@@H]1O[C@@H](O[C@H]2[C@H](O)[C@@H](O[C@@H]3O[C@H](CO)[C@@H](O)[C@H](O[C@@H]4O[C@H](CO)[C@@H](O)[C@H](O)[C@H]4O)[C@H]3O)[C@H](O[C@H]3CC[C@@]4(C)C(=CC[C@@H]5C4CC[C@@]4(C)C5C[C@@H]5OC6(CC[C@@](C)(CO[C@@H]7O[C@H](CO)[C@@H](O)[C@H](O)[C@H]7O)O6)[C@@H](C)[C@@H]54)C3)O[C@@H]2CO)[C@H](O)[C@H](O)[C@H]1O (some centres undefined)
inactive: max response (HEK293) 3.47% | max response (HaCat) -19% | max response (KB-3-1) 4.11% | max response (NIH3T3) 3.35%

OC[C@H]1O[C@@H](O[C@H]2[C@H](OCc3ccccc3)O[C@H](CO[C@@H]3OC[C@@H](O)[C@H](O)[C@H]3O)[C@@H](O)[C@@H]2O)[C@H](O)[C@@H](O)[C@@H]1O
inactive: max response (HEK293) 0.36% | max response (HaCat) -3.65% | max response (KB-3-1) 4.93% | max response (NIH3T3) -3.84%

CC(C)c1c2cc(-c3ccnc(NC4CCC(NC5CCOCC5)CC4)n3)ccc2nn1C (centres undefined)
active: Potency (HEK293) 0.13 µM | Potency (HaCat) 1.64 µM | Potency (KB-3-1) 0.231 µM | Potency (NIH3T3) 1.03 µM

CC1OC(OC2C(O)C(OC3CCC4(C)C(CCC5(C)C4CC=C4C6CC(C)(COC7OC(CO)C(O)C(O)C7O)CC(O)C6(C)CCC45C)C3(C)C)OC(C(=O)O)C2O)C(O)C(O)C1OC1OCC(O)C(O)C1O (centres undefined)
inactive: max response (HEK293) -5.93% | max response (HaCat) -5.35% | outcome (KB-3-1) | max response (NIH3T3) -0.449%

COc1cc2c(cc1OC)CC(=O)N(CCCNC[C@H]1Cc3cc(OC)c(OC)cc31)CC2
inactive: max response (HEK293) -6.01% | max response (HaCat) -2.44% | outcome (KB-3-1) | max response (NIH3T3) -0.121%

C[C@@H]1O[C@@H](O[C@H]2[C@H](O)[C@@H](O[C@@H]3O[C@H](CO)[C@@H](O)[C@H](O[C@@H]4O[C@H](CO)[C@@H](O)[C@H](O)[C@H]4O)[C@H]3O)[C@H](O[C@H]3CC[C@@]4(C)C(=CC[C@@H]5C4CC[C@@]4(C)C5C[C@@H]5OC6(CC[C@@](C)(CO[C@@H]7O[C@H](CO)[C@@H](O)[C@H](O)[C@H]7O)O6)[C@@H](C)[C@@H]54)C3)O[C@@H]2CO)[C@H](O)[C@H](O)[C@H]1OC1OC(CO)C(O)C(O)C1O (some centres undefined)
inactive: max response (HEK293) -4.6% | max response (HaCat) -1.18% | outcome (KB-3-1) | max response (NIH3T3) -4.4%

COC(=O)c1c(C)cc(OC(=O)c2c(C)cc(OC)cc2OC)cc1O[C@@H]1O[C@H](CO)[C@@H](O)[C@H](O)[C@H]1O
inactive: max response (HEK293) -0.971% | max response (HaCat) -0.836% | max response (KB-3-1) -1.14% | max response (NIH3T3) -1.71%

CCOc1ccc(S(=O)(=O)n2c(C)nc3ccccc32)cc1
inactive: max response (HEK293) -8.26% | max response (HaCat) -31.1% | max response (KB-3-1) -3.74% | max response (NIH3T3) -7.13%

COc1ccc(C2(O)CCC(N3CC[C@@H](NC(=O)CNC(=O)c4cccc(C(F)(F)F)c4)C3)CC2)cn1 (some centres undefined)
inactive: max response (HEK293) -19.1% | max response (HaCat) 0.0677% | max response (KB-3-1) -12.4% | max response (NIH3T3) -3.76%

CN[C@H](CC(C)C)C(=O)N[C@H]1C(=O)N[C@@H](CC(N)=O)C(=O)N[C@H]2C(=O)N[C@H]3C(=O)N[C@H](C(=O)N[C@H](C(=O)O)c4cc(O)cc(O)c4-c4cc3ccc4O)[C@H](O[C@H]3C[C@](C)(N)[C@@H](O)[C@H](C)O3)c3ccc(c(Cl)c3)Oc3cc2cc(c3O[C@@H]2O[C@H](CO)[C@@H](O)[C@H](O)[C@H]2O[C@H]2C[C@](C)(NCc3ccc(-c4ccc(Cl)cc4)cc3)[C@@H](O)[C@H](C)O2)Oc2ccc(cc2Cl)[C@H]1O
inactive: max response (HEK293) -5.83% | max response (HaCat) -0.936% | outcome (KB-3-1) | max response (NIH3T3) 1.69%

CC(NC(=O)CCc1nc2ccccc2c(=O)[nH]1)c1ccccc1 (centres undefined)
inactive: max response (HEK293) -0.47% | max response (HaCat) -2.07% | max response (KB-3-1) -4.27% | max response (NIH3T3) 2.87%

C=CC(C)(O)CC[C@H]1C(=C)CCC2[C@](C)(C(=O)O)CCC[C@@]21C (some centres undefined)
inactive: max response (HEK293) -3.52% | max response (HaCat) -5.99% | max response (KB-3-1) 0.39% | max response (NIH3T3) 2.59%

CC(C)c1nc(-c2ccc(NC(=O)Nc3cccc(C(F)(F)F)c3)c3ccccc23)c2c(N)nccn12
active: Potency (HEK293) 6.51 µM | Potency (HaCat) 7.31 µM | Potency (KB-3-1) 5.8 µM | Potency (NIH3T3) 8.2 µM

C=C[C@]1(C)C=C2CCC3C(C)(CCC[C@@]3(C)C(=O)O)C2CC1 (some centres undefined)
inactive: max response (HEK293) 0.507% | max response (HaCat) -0.617% | max response (KB-3-1) 8.11% | max response (NIH3T3) -2.38%

CC(=O)N[C@@H](CCCCN)C(=O)N(C)[C@@H](CC(C)C)C(=O)N[C@H](C(=O)N(C)[C@@H](Cc1ccccc1)C(=O)N[C@H](Cc1ccccc1)C(N)=O)C(C)C
inactive: max response (HEK293) -3.34% | max response (HaCat) -11.8% | outcome (KB-3-1) | max response (NIH3T3) -4.99%

COc1cc(NC(=O)Nc2cccc(CNC(=O)O[C@H]3CCOC3)c2)ccc1-c1cnco1
active: Potency (HEK293) 2.31 µM | Potency (KB-3-1) 4.11 µM | Potency (NIH3T3) 3.66 µM
inactive: max response (HaCat) -5.46%

CO[C@H]1C[C@@H]2CC[C@@H](C)[C@@](O)(O2)C(=O)C(=O)N2CCCC[C@H]2C(=O)O[C@H]([C@H](C)C[C@@H]2CC[C@H](n3cnnn3)[C@H](OC)C2)CC(=O)[C@H](C)/C=C(\C)[C@@H](O)[C@@H](OC)C(=O)[C@H](C)C[C@H](C)/C=C/C=C/C=C/1C
inactive: max response (HaCat) -3.38% | max response (KB-3-1) -0.0133% | max response (NIH3T3) 0.445%
active: Potency (HEK293) 0.0252 µM
